Screening results deposited in PubChem by National Center for Advancing Translational Sciences (NCATS).
KDM4E inh = JMJD2E (human) inhibition | AID 2147 | actives 1.6% (n = 230,000) | Potency, µM (series often up to 57.1 µM), without a hit: top-dose activity change, negative = inhibition, hits mostly inhibitors | JMJD2E catalytic domain, FDH-coupled NADH fluorescence (FDH is formaldehyde dehydrogenase) | B2RXH2;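 note: 0% = wells with enzyme and -100% = buffer wells without enzyme; nearly all actives have a fitted effect of over 50% in size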
Target sequence (B2RXH2 1-337 limits assumed): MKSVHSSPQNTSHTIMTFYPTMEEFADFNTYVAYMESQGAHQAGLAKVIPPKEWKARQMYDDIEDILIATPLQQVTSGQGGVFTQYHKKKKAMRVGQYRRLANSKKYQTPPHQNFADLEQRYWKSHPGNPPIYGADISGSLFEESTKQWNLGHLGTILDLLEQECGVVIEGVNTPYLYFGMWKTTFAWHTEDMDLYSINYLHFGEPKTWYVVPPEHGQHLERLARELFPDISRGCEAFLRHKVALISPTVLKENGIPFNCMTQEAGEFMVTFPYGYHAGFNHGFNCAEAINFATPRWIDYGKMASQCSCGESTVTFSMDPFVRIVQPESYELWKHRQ
HPGD block = HPGD (human) dehydrogenase inhibition. P15428. AID 894. purified HPGD, NADH fluorescence kinetic, PGE2 substrate. Potency, µM, without a hit: at the highest dose activity change, negative = inhibition, hits mostly inhibitors. actives 4.3% (n = 150,000); note: % is set by controls: 0 for no effect and ±100 for the full control effect
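NADH formation kinetics: reaction with 30 uM PGE2 and 1 mM NAD+ (final), 20 nM enzyme, Tris-HCl pH 8 with Tween 20, after 15 min compound preincubation at room temperature. Fluorescence change, last versus first of five reads.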
HTT cytoprotect = protects HTT-Q103 PC12 cells, measured by ATP | PC12 HTT-Q103 induced, cytoprotection, ATP luminescence, 40 h | actives 0.14% (n = 230,000) | Potency, µM (doses to about 56.4 µM), for the others: cytoprotection (ATP increase), actives largely listed as activators; active = well fitted curve in the direction sought with a large enough effect; inconclusive = small, poorly fitted or top-dose-only effect, or another doubt; inactive = no such curve, though single readings can be large; an effect the other way counts as inactive or inconclusive; note: % of control where 0% means no effect; nearly all actives have a fitted effect of over 45% in size
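PC12 cells stably carrying ecdysone-inducible Htt exon 1 (Q103)–GFP were induced with 100 nM tebufenozide (final) alongside library compounds in a dose series. Cytoprotection was scored as retained ATP by ATPlite luminescence.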
HTT aggregate = inhibitors of mutant huntingtin aggregate formation in PC12 cells; AID 1688; Potency, µM (doses to about 46.1 µM), inactives show at the highest dose activity change, negative = inhibition, hits mostly inhibitors; actives 1.1% (n = 220,000); PC12 HttQ103-GFP aggregates, Acumen cytometry, 40 h; active = well fitted curve in the direction sought with a large enough effect; inconclusive = small, poorly fitted or top-dose-only effect, or another doubt; inactive = no such curve, though single readings can be large; an effect the other way counts as inactive or inconclusive; note: % is set by controls: 0 for no effect and ±100 for the full control effect; nearly all actives have a fitted effect of over 60% in size
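PC12 cells stably carrying ecdysone-inducible HTT exon 1 Q103–GFP were induced with tebufenozide (100 nM final) and treated with library compounds in titration. GFP aggregates in lysates were counted by laser scanning cytometry.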
LMNA splice mod = LMNA splicing modulation. actives 0.01% (n = 200,000). HeLa LMNA splicing GFP/RFP minigene ratio, 48 h. Potency, µM (highest dose often 46.1 µM), inactives show at the highest dose ratio change, negative = inhibition, usual class: inhibitors; active = well fitted inhibition curve with a large enough effect in the signal ratio, with a control signal flat, not every such curve was filed as active; inconclusive = small, poorly fitted or top-dose-only effect, or effect the other way, or a change in a side signal; the % refers to the signal ratio; note: % is set by controls: 0 for no effect and ±100 for the full control effect
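Read-out is the ratio of GFP to DsRed2 object intensity, acquired by 488 nm laser-scanning cytometry on HeLa lamin A-EGFP minigene reporter cells. Compound incubation 48 hrs at 37 °C in Opti-MEM with 2% FBS; DMSO 0.5% final.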
ALDH1A1 inh = ALDH1A1 (human) enzyme inhibition. P00352. Purified ALDH1A1, NADH fluorescence, propionaldehyde substrate. Potency, µM (doses to about 75.3 µM), without a hit: top-dose activity, negative = inhibition, actives largely listed as inhibitors. actives 7.3% (n = 220,000);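 note: plate controls were no enzyme wells and a reference inhibitor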
Starred values were filed as active, the others as inactive; [ ] = another dose, or the depositor's remark. A selection: hits, their analogues and other compounds. The true share with any hit is near 9.2%. Unless noted, calls come from the whole dose curve; as a rule, active = well fitted inhibition curve with a large enough effect (not every such curve was filed as active); inconclusive = small, poorly fitted or top-dose-only effect, or another doubt; inactive = no such curve, though single readings can be large or run the other way. Potency is the fitted concentration of half-maximal effect.

`COC(=O)c1ccc(COc2ccc3c(c2)CCC3)o1` gave KDM4E inh -3%, HTT cytoprotect -2%[10 µM] and HTT aggregate -3%[9.22 µM].
CN(C)S(=O)(=O)c1ccc(C(=O)NC2CCCc3ccccc32)cc1 (stereo not drawn) was read as KDM4E inh 6%, HTT cytoprotect inconclusive, HTT aggregate -4% and ALDH1A1 inh 20µM*.
Screening O=C(c1coc2ccc(O)cc12)C1CC1 returned KDM4E inh 5%, HPGD block -14%, HTT cytoprotect 8%, HTT aggregate 0%, LMNA splice mod 18% and ALDH1A1 inh 2.8µM*.
`CCC(=O)N1CCc2cc(S(=O)(=O)NCCCOC)ccc21` gave KDM4E inh 3%, HPGD block 28µM*, HTT cytoprotect 23%, HTT aggregate -6%, LMNA splice mod -4% and ALDH1A1 inh 20µM*.
For Nc1cccn2c(-c3ccc(Cl)cc3)cnc12 the results were KDM4E inh inconclusive, HTT cytoprotect -69%, HTT aggregate 6%, LMNA splice mod -5%[9.22 µM] and ALDH1A1 inh 28µM*.
For CCCCC(=O)Nc1sc(C(=O)N(CC)CC)c(C)c1C(=O)OC the results were KDM4E inh 1%, HPGD block 2.5µM*, HTT cytoprotect 1%[10 µM], HTT aggregate 5%, LMNA splice mod -15% and ALDH1A1 inh 8.9µM*.
Cc1cc(/C=N\NC(=O)COc2cccc3cccnc23)c(C)n1-c1ccccc1 was read as KDM4E inh -2%, HPGD block -16%, HTT cytoprotect -5%[10 µM], HTT aggregate inconclusive, LMNA splice mod 0% and ALDH1A1 inh 14µM*.
`COc1ncc2nc(CCc3ccccc3)c(=O)n(C3CC3)c2n1` gave HPGD block -20%, HTT cytoprotect -62% and ALDH1A1 inh 19µM*.
`CCC1CN(C(=O)N2CCC(C(=O)NCc3cccs3)CC2)c2ccccc2O1` (stereo not drawn) gave LMNA splice mod 17%[46 µM].
Screening COCCn1c(SCC(=O)NC2CCCC2)nc2cccnc21 returned KDM4E inh 5%, HTT cytoprotect -40%, HTT aggregate 6% and ALDH1A1 inh 3%.
For Cc1ccc(-c2n[nH]c(=O)c3ccccc23)cc1S(=O)(=O)NCCO the results were KDM4E inh 7%, HPGD block 14µM*, HTT cytoprotect 4%, HTT aggregate -2%, LMNA splice mod -22% and ALDH1A1 inh 7%.
`Cc1ccc(Cn2c(=O)c3ccccc3n3nc(C)cc23)cc1` gave KDM4E inh inconclusive, HTT cytoprotect -33%, HTT aggregate 28% and ALDH1A1 inh inconclusive.
O=C(COc1ccccc1[N+](=O)[O-])N/N=C/c1ccc(O)c([N+](=O)[O-])c1 was read as KDM4E inh -4%, HTT cytoprotect -24%[10 µM], HTT aggregate -27%, LMNA splice mod -1%[46 µM] and ALDH1A1 inh 25µM*.
Screening Cc1ccc(C2=Nc3ccccc3S[C@@H](c3cccc([N+](=O)[O-])c3)C2)cc1 returned HPGD block -29%, HTT cytoprotect 19%[10 µM] and ALDH1A1 inh -12%[13.5 µM].
Screening COC(=O)NC(/C=C/c1ccccc1)[C@]1(C(C)=O)CCCC1=O (stereo partly drawn) returned HTT cytoprotect -1%[10 µM] and ALDH1A1 inh -10%[13.5 µM].
For O=C(O)CC12C[C@H]3C[C@@H](C1)CC(n1ncc(N4CCN(c5ccccc5)CC4)c(Cl)c1=O)(C3)C2 the results were KDM4E inh -8%, HPGD block -14%, HTT cytoprotect -5%[10 µM], HTT aggregate 0%, LMNA splice mod -8% and ALDH1A1 inh 7.9µM*.
